Data on seven compounds can be found in PubChem BioAssay (NCI).

The panel holds about 83,000 compounds, 20% with a hit somewhere; the sample as a whole holds those more often.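 48-hour exposure, single concentration, 96-well plates; percent growth endpoint where 0 means no net growth. Active: below 10.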 A number with no mark means an inactive call. Activity calls are given as the source filed them.

Some test systems named below: NCI-H23 lung; NCI-H226 lung; NCI-H322M lung; HOP-62 NSCLC; NCI-H460 lung; HOP-92 NSCLC; A549/ATCC NSCLC; 786-0 renal; COLO 205 colon; DU-145 prostate; K-562 leukemia; MALME-3M melanoma; MDA-MB-231 breast; RXF 393 renal; SF-268 CNS; SF-295 CNS; SF-539 CNS; UACC-257 melanoma; M14 melanoma; NCI-H522 lung.
Holding throughout (experiment): NCI-60 one-dose screen, 48 h (100 = growth as untreated, 0 = no growth, -100 = all killed)
What all share (settings): 10 µM unless noted

Take `COCCOC(C)C(/C=N/NC(N)=S)=N/NC(N)=S` (stereo not drawn): the growth in the experiment with NCI-H23 lung was 49.8%; with NCI-H226 lung, 72.2%; in the experiment on NCI-H322M lung, 89.8%; with HOP-62 NSCLC it was 72.4%; in the experiment with NCI-H460 lung, 85.8%; with HOP-92 NSCLC it was 101%. The growth in the experiment with A549/ATCC NSCLC is 78.3%; in the experiment on 786-0 renal, 99.3%; in the experiment on COLO 205 colon, 90.6%; in the experiment with DU-145 prostate, 102%; with K-562 leukemia it was 37.6%; with MALME-3M melanoma, 94.3%. In addition, the growth was 68% with MDA-MB-231 breast; 97.2% in the experiment on RXF 393 renal; 83.4% in the experiment on SF-268 CNS; 76.2% in the experiment on SF-295 CNS; 91.9% in the experiment with SF-539 CNS; 34.5% with UACC-257 melanoma. In addition, in the experiment with M14 melanoma, the growth is 65.5%.
Turning to `c1ccc(Nc2nc3c(s2)CCc2c[nH]cc2-3)nc1`, the growth in the experiment with NCI-H23 lung is 91.1%; in the experiment on NCI-H226 lung, 74.7%; with NCI-H322M lung it was 90.5%; in the experiment with HOP-62 NSCLC, 92.7%; in the experiment on NCI-H460 lung it was 100%; in the experiment with HOP-92 NSCLC it was 88.9%. The growth with A549/ATCC NSCLC is 91.6%; with 786-0 renal it was 105%; with COLO 205 colon, 98.4%; with DU-145 prostate, 103%; with K-562 leukemia it was 66.3%; in the experiment with MALME-3M melanoma, 92.5%. The growth in the experiment on MDA-MB-231 breast was 82.7%; in the experiment with RXF 393 renal it was 104%; with SF-268 CNS, 92.5%; with SF-295 CNS, 107%; with SF-539 CNS it was 106%; in the experiment with UACC-257 melanoma, 88.7%. The growth in the experiment on M14 melanoma is 102%.
As to `CCOC(=O)/C=C1\S/C(=N\Nc2cc(=O)[nH]c3ccc(Br)cc23)N(c2ccccc2)C1=O`, the growth with NCI-H23 lung was 88.1%; in the experiment with NCI-H226 lung, 84.1%; in the experiment with NCI-H322M lung it was 90.5%; in the experiment on HOP-62 NSCLC, 91.2%; in the experiment on NCI-H460 lung it was 95.9%; in the experiment with HOP-92 NSCLC, 81.5%. In addition, the growth in the experiment on A549/ATCC NSCLC is 103%; in the experiment with 786-0 renal it was 86%; in the experiment with COLO 205 colon, 46.6%; in the experiment on DU-145 prostate, 85.2%; with K-562 leukemia, 13.4%; in the experiment with MALME-3M melanoma, 82%. Also, the growth in the experiment with MDA-MB-231 breast was 86.2%; with RXF 393 renal, 35.2%; in the experiment on SF-268 CNS, 85.6%; in the experiment on SF-295 CNS, 100%; with SF-539 CNS it was 80.8%; with UACC-257 melanoma, 89.9%. In the experiment with M14 melanoma, the growth is 89.5%.
Consider `CC(C)Cc1nc(Nc2ccccc2)[nH]c(=O)c1C#N`, for which the growth is 33.8% in the experiment on NCI-H23 lung; 58.1% in the experiment with NCI-H226 lung; 61% with NCI-H322M lung; 82.7% in the experiment on HOP-62 NSCLC; 59.8% in the experiment on NCI-H460 lung; -14% (active) with HOP-92 NSCLC. For the same compound, the growth is 57.3% in the experiment with A549/ATCC NSCLC; 72.6% in the experiment on 786-0 renal; 49.7% in the experiment on COLO 205 colon; 70.8% in the experiment with DU-145 prostate; 48.8% in the experiment with K-562 leukemia; 72.6% in the experiment with MALME-3M melanoma. Also, the growth in the experiment on MDA-MB-231 breast was 47.9%; with RXF 393 renal, 67.4%; in the experiment with SF-268 CNS, 63.3%; with SF-295 CNS it was 58.7%; with SF-539 CNS, 50.7%; in the experiment with UACC-257 melanoma, 81.2%. Moreover, the growth with M14 melanoma is 53.2%.
Take `O=C(CN1C(=O)S/C(=C\C(Cl)=C\c2ccccc2)C1=O)NC1CCS(=O)(=O)C1` (stereo not drawn): the growth in the experiment on NCI-H23 lung was 74.3%; in the experiment on NCI-H226 lung, 77.3%; in the experiment on NCI-H322M lung it was 95.7%; in the experiment on HOP-62 NSCLC, 99.7%; in the experiment on NCI-H460 lung, 94.2%; in the experiment with HOP-92 NSCLC it was 80.4%. Moreover, the growth was 94.3% with A549/ATCC NSCLC; 78.7% in the experiment with 786-0 renal; 59% in the experiment with COLO 205 colon; 82.8% in the experiment with DU-145 prostate; 15.3% in the experiment with K-562 leukemia; 84.9% in the experiment with MALME-3M melanoma. Besides, the growth in the experiment with MDA-MB-231 breast was 77%; with RXF 393 renal, 26.7%; in the experiment on SF-268 CNS, 94.4%; with SF-295 CNS it was 85.3%; with SF-539 CNS, 56.8%; in the experiment with UACC-257 melanoma, 81.8%. For the same compound, the growth in the experiment with M14 melanoma was 64%.
As to `Cc1ncc(C(=O)Nc2ccc(CN3CCN(C)CC3)c(C(F)(F)F)c2)cc1C#Cc1cnc(N)c2ccc(C#N)cc12`, the growth was 29.5% in the experiment with NCI-H23 lung; 0.011% (active) in the experiment on NCI-H226 lung; 27.9% in the experiment with NCI-H322M lung; 11.2% in the experiment on NCI-H460 lung; -20.2% (active) with HOP-92 NSCLC; 27.2% in the experiment with NCI-H522 lung. Also, the growth in the experiment on A549/ATCC NSCLC is 22.9%; with 786-0 renal, -70.1% (active); in the experiment with COLO 205 colon, 5.29% (active); in the experiment on DU-145 prostate it was 8.97% (active); with K-562 leukemia, -35.3% (active); in the experiment on MALME-3M melanoma, -55.6% (active). In addition, the growth in the experiment with MDA-MB-231 breast is -76.5% (active); in the experiment on RXF 393 renal, -64% (active); in the experiment on SF-268 CNS, 16.7%; with SF-295 CNS, 54.1%; with SF-539 CNS, -0.429% (active); in the experiment with UACC-257 melanoma, -9.1% (active). Besides, in the experiment with M14 melanoma, the growth is -41.5% (active).
As for `Fc1cccc(-c2nc(-c3c[nH]c4ncccc34)cs2)c1`, the growth with NCI-H23 lung was 64.2% [100 µM]; with NCI-H226 lung, 53.1% [100 µM]; in the experiment with NCI-H322M lung, 59.1% [100 µM]; in the experiment on NCI-H460 lung, 40.5% [100 µM]; with HOP-92 NSCLC, 38.3% [100 µM]; in the experiment with NCI-H522 lung, 81.5% [100 µM]. Moreover, the growth is 33.9% [100 µM] in the experiment with A549/ATCC NSCLC; 62.3% [100 µM] in the experiment on 786-0 renal; 76.9% [100 µM] with COLO 205 colon; 63.8% [100 µM] in the experiment on DU-145 prostate; 94% [100 µM] with K-562 leukemia; 0.186% [100 µM] (active) in the experiment with MALME-3M melanoma. The growth is 44.6% [100 µM] with MDA-MB-231 breast; 51.7% [100 µM] in the experiment with RXF 393 renal; 45.5% [100 µM] in the experiment on SF-268 CNS; 17.2% [100 µM] in the experiment with SF-295 CNS; 56.1% [100 µM] with SF-539 CNS; 99.3% [100 µM] in the experiment with UACC-257 melanoma. Besides, the growth in the experiment with M14 melanoma is 22.2% [100 µM].
